Measured values: PubChem BioAssay AID624305 (National Center for Advancing Translational Sciences (NCATS), 2012)
Inconclusive results are not listed. A number with no mark means an inactive call. Active and inactive are the calls of the source. Calls follow the shape of the dose curve; as a rule, active = well fitted activation curve with a large enough effect; inconclusive = small, poorly fitted or top-dose-only effect; inactive = no such curve, though single readings can be large or run the other way.

Assay: qHTS assay for re-activators of p53 using a Luc reporter: Hit Validation; also: nearly all actives have a fitted effect of over 75% in size; as to activation: 0% is about no effect
Conditions: p53-responsive luciferase reporter cells, luminescence, H1299 line expressing heat-sensitive Ala138Val p53; series mostly up to 46.1 µM
Excerpt: The p53 tumor suppressor plays a key role in suppression of tumorigenesis and in human carcinogenesis. It is frequently found inactivated in human cancers, mainly by point mutation. These point mutations are found in a wide variety of human cancers and a majority of them affect the DNA binding domain of the protein. The point mutations either alter native p53 conformation or abolish DNA contact. Additionally, cancer cells with p53 mutations are more resistant to chemo-radiation therapies.
In order to find activators to reactivate this important protein, a cell-based screen for p53-dependent luciferase-reporter expression was developed. A p53-null H1299 lung cancer cell line was stably co-transfected with a temperature sensitive p53 mutant, p53-A138V, and a p53-responsive BP100-luciferase reporter. This cell model has previously been characterized in a gene chip profiling experiment for p53 activation. By lowering the culture temperature from 37 deg C (mutant p53 conformation) to 32 deg C (w.t. p53 conformation), a 30-60 fold increase in activation of luciferase activity is observed. At assay temperate, 37 deg C, basal reporter expression is very low and after the addition of detection reagent, a luminescent read-out is carried out. This is the hit validation assay, confirming the hits identified from the primary screen.
NIH Chemical Genomics Center [NCGC]
NIH Molecular Libraries Probe Production Centers Network [MLPCN]
Assay Provider (PI): Yi Sung, University of Michigan at Ann Arbor
5ul of 1000 cells per well are dispensed in all wells except column 4, into white solid-bottom TC-treated Kalypsys plates. The cells are kept in Opti-MEM and supplemented with 10% FBS and dispensed using a Multidrop (Thermo). Then using the Kalypsys pin-tool, 23nl of compounds are pinned. The compounds are starting concentration at 10mM, with 1:5 dilution, 4 points, and the control compound nocodazole is pinned in column 1 at 25mM, 1:3 dilution, in duplicate, 25mM nocodazole is pinned in column 2. Please note, all concentrations are working concentrations. 5ul of 1pM purified luciferase enzyme is dispensed using the Kalypsys dispenser in column 4. Plates are incubated for 24 hrs at 37 deg C, 5% CO2, and 95% humidity. Then 4ul of the detection reagent Amplite (ABD Bioquest) is added using the Kalypsys dispenser. Plates are incubated for 10 min at ambient room temperature and are then read on the ViewLux (Perkin Elmer) using a clear filter for a luminescent read-out.
Potency is read from the fitted curve at half-maximal effect.

SMILES | Potency | activation
CNc1ccc(/C=C/C(=O)c2ccc(C)cc2)cc1[N+](=O)[O-] | inactive | –
CCOC(=O)c1cc(-c2ccccc2)sc1NC(=O)CC | inactive | –
Cc1noc(C)c1C(=O)OCC(=O)N1CCc2ccccc21 | inactive | –
CC(=O)Nc1ccc(Nc2cc(C)nc3c(-c4ccccc4)cnn23)cc1 | 0.116 µM (active) | –
CCc1ccc2[nH]c(=O)c(CN(CCN(CC)CC)C(=O)NC3CCCCC3)cc2c1 | inactive | –
O=C(NNc1c2ccccc2nc2ccccc12)c1ccc(O)cc1 | inactive | –
CCCCC(=O)Nc1cccc(NC(=S)NC(=O)Cc2ccccc2)c1 | inactive | –
COc1cccc(C(=O)c2sc(NC(C)C)nc2N)c1 | – | 25.6% [at 9.22 µM]
N#C/C(=C/c1ccccc1[N+](=O)[O-])c1nc(C2CC2)cs1 | 5.8 µM (active) | –
COc1cc(C(=O)NCCc2cn3ccc(C)cc3n2)cc(OC)c1OC | – | 13.6% [at 9.22 µM]
CC(=O)N1CCN(C(=O)COC(=O)COc2c(C)cc(C)cc2C)CC1 | inactive | –
CN(C)c1ccc(C(=O)Nc2nc3c(s2)CCCC3)cc1 | 0.082 µM (active) | –
Clc1ccccc1Nc1nc2ccccc2o1 | 5.17 µM (active) | –
Cc1ccc2nc(SCn3nnc4ccccc4c3=O)[nH]c2c1 | 1.3 µM (active) | –
COC(=O)c1ccc(/C=C/c2ccc3cccc(OC(C)=O)c3n2)cc1 | 2.91 µM (active) | –
CCOc1ccc(-c2nnc(SCC(=O)N3CCNC3=O)o2)cc1 | 2.06 µM (active) | –
CC(=O)N(C)c1ccc(NC(=O)CCN2C(=O)c3ccccc3C2=O)cc1 | inactive | –
Cc1cc2nc(-c3ccc(SCC(=O)Nc4ccc(S(=O)(=O)NC5CC5)cc4)nc3)[nH]c2cc1C | 2.31 µM (active) | –
Cc1c(/C(O)=C2/C(=O)C(=O)N(Cc3cccnc3)C2c2cccs2)cnn1-c1ccccc1 (stereo not given) | 8.2 µM (active) | –
Cc1cc2[nH]c3ccccc3c2c(C)n1 | inactive | –

SMILES | Potency | activation
COC(=O)CSc1nc2cc3c(cc2cc1C#N)OCO3 | inactive | –
Cc1ccc(C(=O)c2c3ccc([N+](=O)[O-])cc3[n+]([O-])n2CCCN)cc1 | inactive | –
Cc1ccc(NC(=O)Nc2ccccc2)c(Br)c1 | 8.2 µM (active) | –
CC1(C)CC(=O)CC(=O)/C1=N\Nc1c(Cl)cc(Cl)cc1Cl | inactive | –
COc1nnc(-c2ccc(C)c(S(=O)(=O)N(C)C)c2)c2ccccc12 | inactive | –
COc1ccc2c(=O)c(-c3nc(C)cs3)coc2c1 | 2.06 µM (active) | –
C(=C\c1nc(-c2ccccc2)no1)/c1ccccc1 | 2.31 µM (active) | –
Cc1ccc2nc(-c3ccc(NC(=O)COC(=O)c4cncc(Br)c4)cc3)sc2c1 | 0.146 µM (active) | –
Cc1ccc(S(=O)(=O)NCC(=O)N2CCc3ccccc3C2)cc1 | inactive | –
C=CCn1c(P(C)(=O)O)nc2ccccc21 | inactive | –
COC(=O)CSc1nc2cc(OC)ccc2cc1C#N | 9.2 µM (active) | –
Cc1ccc2cc3c(N)c(C(=O)N4CCOCC4)sc3nc2c1 | 1.03 µM (active) | –
C=C[C@@H]1c2cc(C)ccc2N(S(=O)(=O)c2ccc(C)cc2)[C@H](c2ccccc2C(F)(F)F)C1(C#N)C#N | inactive | –
CC(C)(C)c1ccc(/C=N/Nc2ccc(C(=O)O)cc2)cc1 | inactive | –
N#CC1=C(N)N2C(=C(C#N)C13CCCCC3)SC1CCCCC12O (stereo not given) | inactive | –
O=C(CCC1CCCC1)Nc1ccc(Br)cn1 | 11.6 µM (active) | –
C=CCn1c(C)cc(C(=O)COC(=O)c2ccc(N)c([N+](=O)[O-])c2)c1C | 0.411 µM (active) | –
O=C(Nc1ccc(COc2ccccc2)cc1)c1cccc([N+](=O)[O-])c1 | inactive | –
Cc1ccc2oc(-c3ccc(C)c(NC(=S)NC(=O)c4cccs4)c3)nc2c1 | 4.61 µM (active) | –
COC(=O)c1ccc(-c2nc(-c3cccs3)no2)cc1 | 0.146 µM (active) | –
